Rows were chosen to be rich in hits. Some 4.3% of all compounds tested hit in one or more screens of this group.
NR3A LBD binder: NR3A (human) ligand-binding domain modulation; NR3A LBD differential scanning fluorimetry, Tm shift; 0% = protein alone, 100% = glycine-bound protein; Tm shift relative to glycine control, % at 25 µM; 340,000 tested, 2.5% active;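 active = melting temperature shift of at least 10% of the positive control shift, at one fixed dose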
FAS TE block: FAS thioesterase (human) inhibition; recombinant FAS-TE, OMFH fluorogenic substrate, fluorescence endpoint; 360,000 tested, 0.67% active; inhibition, % at 15 µM;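 active = compounds whose normalised, plate-corrected inhibition of enzyme fluorescence in the single-dose primary screen is 50% or more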
ADAM10 inh: ADAM10 inhibition, QFRET primary screen. O14672. recombinant ADAM10, EDANS/DABCYL FRET peptide cleavage, 3 h. inhibition, % at 7 µM. 370,000 tested, 0.62% active;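 active = inhibition above a per-campaign cutoff equal to the mean of compounds falling between control-based bounds plus 3 SD, cut at about 20% in these data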
ADAM17 inh: inhibits human ADAM17. P78536. recombinant ADAM17, EDANS/DABCYL FRET peptide cleavage. inhibition, % at 6.95 µM. 370,000 tested, 0.83% active;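 active = inhibition above the mean of compounds lying between control limits plus 3 SD, set per campaign, cut at about 8.5% in these data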
Target sequence (P78536 215-824 limits assumed): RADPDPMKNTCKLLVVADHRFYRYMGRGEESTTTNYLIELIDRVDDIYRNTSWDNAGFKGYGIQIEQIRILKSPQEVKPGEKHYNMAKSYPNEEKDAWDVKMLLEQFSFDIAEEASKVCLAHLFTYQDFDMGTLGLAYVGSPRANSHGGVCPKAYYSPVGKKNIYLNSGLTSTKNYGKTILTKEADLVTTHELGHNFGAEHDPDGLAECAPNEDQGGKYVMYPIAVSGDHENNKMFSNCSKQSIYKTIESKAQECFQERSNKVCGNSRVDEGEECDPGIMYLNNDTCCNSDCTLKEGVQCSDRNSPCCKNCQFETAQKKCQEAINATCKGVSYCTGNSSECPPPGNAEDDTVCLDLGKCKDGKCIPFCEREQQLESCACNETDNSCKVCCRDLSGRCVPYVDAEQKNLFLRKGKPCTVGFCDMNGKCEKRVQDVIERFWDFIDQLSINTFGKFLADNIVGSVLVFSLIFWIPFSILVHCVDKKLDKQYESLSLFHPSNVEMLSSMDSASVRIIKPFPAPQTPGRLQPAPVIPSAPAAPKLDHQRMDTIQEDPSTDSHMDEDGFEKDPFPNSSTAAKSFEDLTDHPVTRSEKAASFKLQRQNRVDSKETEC
HGIII-sPLA2 inh: Inhibits HGIII-sPLA2 liposome hydrolysis, primary screen; QFRET BODIPY PC-A2 liposome hydrolysis, fluorescence; 370,000 tested, 0.56% active; Q9NZ20; inhibition, % at 12.2 µM;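 active = inhibition above mean plus 3 SD of compounds lying within the high and low control bounds, cut at about 19% in these data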
A number is an active result.

How did COC(=O)C(CC(=O)c1ccc(Cl)cc1)c1ccc(C)cc1 (configuration not stated) do in these assays?
NR3A LBD binder: 15; FAS TE block: inactive; ADAM10 inh: inactive; ADAM17 inh: inactive; HGIII-sPLA2 inh: inactive

How did COc1ccc(CCNCC(O)COc2cccc(C)c2)cc1OC (configuration not stated) do in these assays?
ADAM10 inh: inactive; ADAM17 inh: inactive; HGIII-sPLA2 inh: inactive

Results for COc1ccc([N+](=O)[O-])cc1NC(=O)CCN1CCOCC1 ?
NR3A LBD binder: inactive; FAS TE block: inactive; ADAM10 inh: inactive; ADAM17 inh: inactive; HGIII-sPLA2 inh: inactive

How did CC#CC(=O)N[C@H]1CC[C@@]23CCCN2C(=O)CCC[C@H]3[C@H]1C do in these assays?
ADAM10 inh: inactive; ADAM17 inh: inactive; HGIII-sPLA2 inh: inactive

How did Cc1ccccc1-c1nc(-c2ccc(NC(=O)c3cccs3)cc2)no1 do in these assays?
NR3A LBD binder: 42; FAS TE block: inactive; ADAM10 inh: inactive; ADAM17 inh: inactive; HGIII-sPLA2 inh: inactive

What do the screens show for `O=C(Nc1cccc(S(=O)(=O)N2CCCC2)c1)c1cccc(OC(F)F)c1`?
NR3A LBD binder: inactive; FAS TE block: inactive; ADAM10 inh: inactive; ADAM17 inh: inactive; HGIII-sPLA2 inh: inactive

What do the screens show for `O=C(/C=C/c1ccccc1)c1c[nH]c2ccccc12`?
NR3A LBD binder: 25; FAS TE block: inactive; ADAM10 inh: inactive; ADAM17 inh: inactive; HGIII-sPLA2 inh: inactive

Results for O=C(Nc1ccc(Cl)cc1Cl)c1ccc(-c2ccccc2)cc1 ?
NR3A LBD binder: inactive; FAS TE block: inactive; ADAM10 inh: inactive; ADAM17 inh: inactive; HGIII-sPLA2 inh: inactive

How did CC(c1c[nH]c2ccccc12)c1c[nH]c2ccc(Br)cc12 (configuration not stated) do in these assays?
ADAM10 inh: inactive; ADAM17 inh: inactive; HGIII-sPLA2 inh: inactive

Results for CCOC(=O)[C@]12CCCC=C1N(CCc1ccc(OC)c(OC)c1)C(=O)[C@H](CC(=O)NCc1ccccc1)C2 ?
ADAM10 inh: inactive; ADAM17 inh: inactive; HGIII-sPLA2 inh: inactive

What do the screens show for `O=C(Nc1ccc(-c2nc3ccc(NC(=O)c4cccs4)cc3[nH]2)cc1)c1cccs1`?
NR3A LBD binder: 30; FAS TE block: inactive; ADAM10 inh: inactive; ADAM17 inh: inactive; HGIII-sPLA2 inh: inactive

How did Cc1cccc(NC(=S)N2CCN(c3ccccn3)CC2)c1 do in these assays?
NR3A LBD binder: inactive; FAS TE block: inactive; ADAM10 inh: inactive; ADAM17 inh: inactive; HGIII-sPLA2 inh: inactive

What do the screens show for `Cc1ccc(OCc2nnc(SCC(=O)Nc3ccc(OCc4ccccc4)cc3)n2-c2ccc(Cl)cc2)cc1`?
ADAM10 inh: inactive; ADAM17 inh: inactive; HGIII-sPLA2 inh: inactive

Results for Cc1ccccc1C(=O)Nc1ccc(C(=O)N/N=C/c2ccc(F)cc2)cc1 ?
NR3A LBD binder: 26.0; FAS TE block: inactive; ADAM10 inh: inactive; ADAM17 inh: inactive; HGIII-sPLA2 inh: inactive

How did O=C(c1cnn2c(C(F)(F)F)cc(-c3ccco3)nc12)N1CCCCCC1 do in these assays?
NR3A LBD binder: 11.0; FAS TE block: inactive; ADAM10 inh: inactive; ADAM17 inh: inactive; HGIII-sPLA2 inh: inactive

Results for CCCOc1ccc(-c2cc(C(C)=O)c3n(c2=O)CCC3)cc1 ?
ADAM10 inh: inactive; ADAM17 inh: inactive; HGIII-sPLA2 inh: inactive

How did Cc1nc(NC(=O)c2ccco2)sc1C(=O)Nc1ccc(Br)cc1 do in these assays?
NR3A LBD binder: 15; FAS TE block: inactive

What do the screens show for `NC(=O)c1ccsc1NC(=O)c1ccc(S(=O)(=O)N2CCCc3ccccc32)cc1`?
NR3A LBD binder: 16.2; FAS TE block: inactive; ADAM10 inh: inactive; ADAM17 inh: inactive; HGIII-sPLA2 inh: inactive

What do the screens show for `COc1ccc(NC(=O)CSC2=C(C#N)C(c3ccco3)C(C(=O)Nc3nc4ccccc4s3)=C(C)N2)cc1` (configuration not stated)?
NR3A LBD binder: inactive; FAS TE block: inactive; ADAM10 inh: inactive; ADAM17 inh: inactive; HGIII-sPLA2 inh: inactive

Results for COC(=O)c1ccc(/C=N/Nc2nc(-c3ccc(C)cc3)cs2)cc1 ?
NR3A LBD binder: inactive; FAS TE block: inactive

Results for CCOc1ccc(NC(=O)c2ccc(NC(=S)NC3CCCCC3)cc2)cc1 ?
NR3A LBD binder: 28.0; FAS TE block: inactive; ADAM10 inh: inactive; ADAM17 inh: inactive; HGIII-sPLA2 inh: inactive

How did Nc1ccccc1Nc1cc(-c2ccccc2)nn1-c1cccc(Cl)c1 do in these assays?
NR3A LBD binder: 11; FAS TE block: inactive; ADAM10 inh: inactive; ADAM17 inh: inactive; HGIII-sPLA2 inh: inactive

How did O=[N+]([O-])c1ccc(N2CCN(S(=O)(=O)c3cnc[nH]3)CC2)cc1 do in these assays?
NR3A LBD binder: 10; FAS TE block: inactive; ADAM10 inh: inactive; ADAM17 inh: inactive; HGIII-sPLA2 inh: inactive

What do the screens show for `NS(=O)(=O)c1cccc(Nc2nc3ccccc3nc2NS(=O)(=O)c2ccc(Cl)cc2)c1`?
NR3A LBD binder: 28; FAS TE block: inactive; ADAM10 inh: inactive; ADAM17 inh: inactive; HGIII-sPLA2 inh: inactive

Results for Cc1cc(C)nc(NS(=O)(=O)c2ccc(NC(=O)Nc3ccccc3)cc2)n1 ?
NR3A LBD binder: 19; FAS TE block: inactive; ADAM10 inh: inactive; ADAM17 inh: inactive; HGIII-sPLA2 inh: inactive

How did CCOc1ccc(C(NC(=O)/C=C/c2ccco2)c2ccc(OC)c(OC)c2)cc1 (configuration not stated) do in these assays?
NR3A LBD binder: 10; FAS TE block: inactive; ADAM10 inh: inactive; ADAM17 inh: inactive; HGIII-sPLA2 inh: inactive

What do the screens show for `O=C(CSc1nc(-c2cccs2)cc(C(F)(F)F)n1)NCCCn1ccnc1`?
NR3A LBD binder: inactive; FAS TE block: inactive; ADAM10 inh: inactive; ADAM17 inh: inactive; HGIII-sPLA2 inh: inactive

Results for COC(=O)[C@]12C[C@H](CC(=O)N3CCCCC3)C(=O)N(Cc3ccco3)C1=C[C@H](COCc1ccccc1)O[C@@H]2C ?
ADAM10 inh: inactive; ADAM17 inh: inactive; HGIII-sPLA2 inh: inactive

Results for CCOC(=O)[C@@]12CCC3=C1N(CCC3)C(=O)[C@H](CC(=O)NCCC(C)C)C2 ?
ADAM10 inh: inactive; ADAM17 inh: inactive; HGIII-sPLA2 inh: inactive

How did C[C@@H]1CCN(C2CC2)S(=O)(=O)c2c(cccc2N2CCC[C@H]2CO)O1 do in these assays?
ADAM10 inh: inactive; ADAM17 inh: inactive; HGIII-sPLA2 inh: inactive

How did Nc1ccc(-c2nc3c(ccc4ccccc43)[nH]2)cc1 do in these assays?
NR3A LBD binder: 11; FAS TE block: inactive; ADAM10 inh: inactive; ADAM17 inh: inactive; HGIII-sPLA2 inh: inactive

What do the screens show for `COc1ccccc1-n1cc(-c2ccc(C)cc2)[nH]c1=S`?
NR3A LBD binder: inactive; FAS TE block: inactive; ADAM10 inh: inactive; ADAM17 inh: inactive; HGIII-sPLA2 inh: inactive

How did COc1cc(NC(=O)c2ccc(N)nc2)cc(C(=O)Nc2cccc(C(F)(F)F)c2)c1 do in these assays?
NR3A LBD binder: 30.1; FAS TE block: inactive; ADAM10 inh: inactive; ADAM17 inh: inactive; HGIII-sPLA2 inh: inactive

High-throughput results (PubChem BioAssay)
